Screening data deposited in PubChem BioAssay by National Center for Advancing Translational Sciences (NCATS).
ELG1 genotoxic = qHTS screen for small molecules that induce genotoxicity in human embryonic kidney (HEK293T) cells expressing luciferase-tagged ELG1; HEK293T ELG1-luciferase reporter, luminescence, 16 h; Potency, µM (top dose mostly 46 µM), for inactives: top-dose activity change, positive = activation, hits mostly activators; 1.3% of 330,000 active; AID 504466, 2011; note: % of control where 0% means no effect; nearly all actives have a fitted effect of over 60% in size
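After overnight (16 hr) compound treatment at 37 °C, ELG1-luciferase HEK293T cells were lysed with ONE-Glo; luminescence quantified 30 min later at room temperature.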
p53 reactivation = qHTS assay for re-activators of p53 using a Luc reporter | H1299 p53-A138V BP100-luciferase reporter, luminescence, 24 h | AID 504706, 2011 | Potency, µM (top dose mostly 92.2 µM), inactives show at the top dose activity change, positive = activation, most hits filed as activators | 0.063% of 320,000 active; note: % of control where 0% means no effect; nearly all actives have a fitted effect of over 45% in size
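p53-null H1299 cells stably carrying temperature-sensitive p53-A138V and a BP100-luciferase reporter were pinned with compounds (4-point, 1:5 series) and held 24 hrs at 37 deg C. Luminescence was read 10 min after detection reagent.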
FLuc modulator = qHTS profiling assay for firefly luciferase inhibitor/activator using purifed enzyme and Km concentrations of substrates (counterscreen for miR-21 project) | purified FLuc, Km substrates, luminescence inhibition | Potency, µM (doses to about 57.5 µM), for inactives: at the highest dose activity change, negative = inhibition, most hits filed as inhibitors | 6.9% of 360,000 active | AID 588342, 2011;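 note: plate controls were vehicle for no effect and reference inhibitor for full effect; nearly all actives have a fitted effect of over 55% in size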
Target sequence (P08659 whole entry, looked up): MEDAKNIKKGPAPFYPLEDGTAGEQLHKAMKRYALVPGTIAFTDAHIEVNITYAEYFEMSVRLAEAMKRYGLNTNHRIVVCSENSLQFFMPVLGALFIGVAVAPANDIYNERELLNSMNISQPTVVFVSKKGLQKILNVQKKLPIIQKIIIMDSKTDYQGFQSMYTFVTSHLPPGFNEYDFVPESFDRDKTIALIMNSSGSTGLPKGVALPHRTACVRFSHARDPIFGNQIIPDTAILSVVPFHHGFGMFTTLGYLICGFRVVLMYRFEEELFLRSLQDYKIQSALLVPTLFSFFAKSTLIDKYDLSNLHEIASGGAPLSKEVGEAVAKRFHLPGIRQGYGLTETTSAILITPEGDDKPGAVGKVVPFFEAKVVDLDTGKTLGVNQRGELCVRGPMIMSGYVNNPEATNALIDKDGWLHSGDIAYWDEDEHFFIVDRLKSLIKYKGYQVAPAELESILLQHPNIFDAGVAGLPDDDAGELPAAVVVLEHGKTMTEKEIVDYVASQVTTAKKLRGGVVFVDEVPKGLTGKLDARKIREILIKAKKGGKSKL
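Purified P. pyralis luciferase, 10 nM final, with Km-level 10 uM D-luciferin and 10 uM ATP in 50 mM Tris acetate pH 7.5, 10 mM Mg acetate, 0.01% Tween-20, 0.05% BSA; 6-point qHTS titration about 60 µM downward; luminescence read.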
NPC1 prom act = qHTS Assay for NPC1 Promoter Activators; Potency, µM (series often up to 9.22 µM), without a hit: top-dose activation, usual class: activators; Huh7 NPC1 promoter luciferase reporter, 24 h; 2.4% of 320,000 active; AID 485313, 2010; note: % of control where 0% means no effect; nearly all actives have a fitted effect of over 60% in size
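Stable NPC1-promoter luciferase Huh7 line; cpd (DMSO) 24 h, 37 °C, 5% CO2; Amplite luciferase reagent 10 min RT; luminescence readout. qHTS format.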
Rab9 prom act = qHTS Assay for Rab9 Promoter Activators. Huh7 Rab9 promoter-luciferase reporter, luminescence, 24 h. 2.8% of 320,000 active. Potency, µM (top dose mostly 9.22 µM), inactives show top-dose activation, negative = inhibition, most hits filed as activators; note: % of control where 0% means no effect; nearly all actives have a fitted effect of over 60% in size
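Huh7 cells stably carrying a Rab9 promoter-luciferase reporter, 1500 cells per well in OP-MEM I with 10% FBS, treated with compound 24 hours at 37C. Luciferase activity read by luminescence after 10 minutes with Amplite reagent.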
SMN2 splice up = qHTS Assay for Enhancers of SMN2 Splice Variant Expression; HEK293 SMN2-luciferase splicing reporter, luminescence, 30-36 h; Potency, µM (doses to about 46.1 µM), without a hit: top-dose activity change, positive = activation, usual class: activators; 2.8% of 210,000 active; note: % of control where 0% means no effect; nearly all actives have a fitted effect of over 55% in size
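HEK293 cells carry an SMN2 minigene-luciferase reporter in which exon 7 inclusion puts luciferase in frame. Cells were seeded at 2000 cells/well, attached for 10-12 hours, then exposed to compounds for 30-36 hours at 37C before ONE-Glo luminescence.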
Numbers without * were called inactive; ? = inconclusive; . = not tested or not shown; [ ] = dose if it differs, or a comment. Hits are enriched below; roughly 7.3% of the tested compounds scored in any of these assays. Calls come from the whole dose curve; as a rule, active = well fitted curve in the direction sought with a large enough effect; inconclusive = small, poorly fitted or top-dose-only effect, or another doubt; inactive = no such curve, though single readings can be large; an effect the other way counts as inactive or inconclusive. Potency is the fitted concentration of half-maximal effect.

SMILES | ELG1 genotoxic | p53 reactivation | FLuc modulator | NPC1 prom act | Rab9 prom act | SMN2 splice up
CC(=O)N1N=C(c2ccccc2OC(=O)/C=C/c2ccccc2)CC1c1ccccc1 (configuration not stated) | -5% | -3% | -1% | 0% | -2% | .
O=C(CSc1nnc(NC(=O)c2ccccc2)s1)NC1CCCC1 | 9% | ? | 2.7µM* | ? | ? | .
CCc1nn2cc(-c3ccccc3)nc2s1 | . | -21% | 0.48µM* | 0.11µM* | 0.13µM* | 1.4µM*
Cc1nc(N)sc1-c1csc(Nc2cccc(O)c2)n1 | ? | . | 11µM* | 3.5µM* | 4% | .
O=C(Cc1csc2nc(-c3ccccc3)cn12)NCc1ccc(F)cc1 | . | . | -18% | . | . | .
CS(=O)(=O)N1CCC(n2c(C(F)(F)F)nc3cccnc32)CC1 | . | . | 3% | . | . | .
O=C(O)CCCC(=O)Nc1ccc2c(c1)oc1ccccc12 | -2% | 9% | 15µM* | 1% | 2% | .
COc1cc(/C=N/NC(=O)c2nc(-c3ccccc3)n(-c3ccccc3)n2)ccc1O | 1% | -8% | ? | 3% | 1% | -9%
O=C(CCCCn1c(=O)c2ccccc2n(Cc2cccc(F)c2)c1=O)NCc1ccc2c(c1)OCO2 | . | . | -3% | . | . | -8%
CCCN1C(=O)/C(=C2\SC(N3CCCCC3)=NC2=O)c2ccccc21 | 10% | ? | 2.1µM* | 1.3µM* | 2.8µM* | 19%
Cc1csc(NC(=O)CSc2nnc(-c3ccoc3C)o2)n1 | 9% | ? | -3% | ? | ? | 11µM*
COC(=O)C1=C(C(=O)OC)[C@@H]2N(C)c3ccc(OC)cc3[C@@]23C[C@@H](C(=O)OC)N(S(=O)(=O)c2cccs2)C3=N1 | . | . | . | . | . | -7%[9.22 µM]
COc1cc(/C=N/NC(=O)c2ccc3c(c2)OCCO3)cc(Br)c1O | 14% | . | 11µM* | 2% | 15% | .
COC(=O)c1ccc(OC)c(Cn2c(=O)n(-c3cccc(Cl)c3)c(=O)c3c4c(sc32)CN(C(C)=O)CC4)c1 | . | . | -2% | . | . | 5%
COc1ccc(-c2cn3c(C)c(C(=O)NC(C)(C)C)sc3n2)cc1 | ? | 10% | 5.4µM* | 2µM* | 0.63µM* | .
Cc1ncc(CO)c(/C=N/N=C/c2ccccc2O)c1O | ? | ? | 2.4µM* | 1% | -3% | 23%
Cc1ccc2nc(-c3ccc(NC(=S)NC(=O)CC(C)C)cc3)sc2c1 | 9.2µM* | 26% | 24µM* | 0.56µM* | 1.1µM* | 31%
FC(F)(F)c1cccc(-c2nc3nc(Cl)c(Cl)nc3[nH]2)c1 | 14% | ? | 4.3µM* | ? | ? | -31%[9.22 µM]
O=C(NC(=S)Nc1ccccn1)c1ccco1 | ? | ? | 21µM* | 2.2µM* | 2µM* | 10µM*
O=S(=O)(Cc1cc(-c2ccccc2)no1)c1ccccc1 | ? | 1% | 27µM* | ? | ? | ?
CC(=O)c1ccc(NC(=O)c2ccc(NC(=O)c3ccco3)cc2)cc1 | -15% | -5% | -5% | 2% | 0% | .
COc1ccc(-c2nn(-c3ccccc3)cc2C(=O)NCC2CCCO2)cc1 (configuration not stated) | -6% | -8% | ? | 0% | 3% | .
O=C(Nc1cccc([N+](=O)[O-])c1)C1C2CCCCC21 (configuration not stated) | 0% | 22% | -9% | 2% | 15% | .
COc1ccc(OC)c(CNS(=O)(=O)c2cc(-c3onc(C)c3C)ccc2C)c1 | . | . | -4% | . | . | .
Cc1nc2ccc(Cl)cc2nc(C)/c1=N\O | 18µM* | ? | ? | 0% | 5% | -8%
SMILES | ELG1 genotoxic | p53 reactivation | FLuc modulator | NPC1 prom act | Rab9 prom act | SMN2 splice up
O=C(c1cc(-c2ccccc2Cl)nc2ccccc12)N1CCN(c2ccccc2O)CC1 | -8% | -15% | 5% | -1% | 1% | .
O=S(=O)(Nc1ccc(-c2ccc(N3CCOCC3)nn2)cc1)c1ccc(Cl)c(Cl)c1 | -5% | -5% | 24µM* | -4% | 1% | .
CSc1cccc(NC(=O)c2ccc3c(c2)CCCN3S(C)(=O)=O)c1 | . | . | 12µM* | . | . | -11%
COc1cc(NC(=O)CCc2nc3cccnc3n2Cc2cccs2)cc(OC)c1OC | . | . | -11% | . | . | -8%
CN(C)S(=O)(=O)c1ccc(C(=O)Nc2nnc(SCC(=O)NCC3CCCO3)s2)cc1 (configuration not stated) | 5% | 6% | -1% | 2% | 2% | .
CCC(=O)N1CCc2cc(Br)cc(S(=O)(=O)N3CCCC(C(=O)NCc4cccc(OC)c4)C3)c21 (configuration not stated) | . | . | -10% | . | . | 7%
O=C(O)CCc1nc(-c2ccc(Cl)cc2)no1 | 1% | 5% | -7% | -2% | 1% | 7%
NNC(=O)c1cccn(Cc2ccc(Cl)cc2Cl)c1=O | -7% | 0% | -1% | -2% | -13% | .
COc1cccc(/C=C2\SC(=O)N(CC(=O)NCCCn3ccnc3)C2=O)c1 | 5% | 23% | 24µM* | 3% | -1% | .
Clc1ccc(C2=Nn3c(nnc3-c3n[nH]c4c3CCC4)SC2)cc1 | ? | -11% | 4% | -26% | -15% | ?
Cc1ccc2oc(=O)c3cc(C(=O)NCCCOC(C)C)sc3c2c1 | . | . | 2% | . | . | 18%
CCCOC(=O)CSc1nnc(-c2ccc(Cl)cc2Cl)o1 | 1% | 5% | 15µM* | 2% | -1% | -4%
CS(=O)(=O)c1ccc2nc(NC(=O)c3ccc(Cn4cc(Br)cn4)o3)sc2c1 | -3% | 5% | 4.8µM* | ? | 20% | .
Cc1ccc(-c2csc(NC(=O)c3c(C)noc3C)n2)cc1C | 1% | ? | ? | 3% | 0% | .
Cc1ccc(-c2cc3ccccc3nc2N)cc1 | ? | ? | 3µM* | 5µM* | ? | .
Cc1ccc(S(=O)(=O)N(C)C)cc1NC(=O)COC(=O)/C=C/c1cnc2ccccc2n1 | 27% | 0% | 17µM* | 1% | 7% | 8%
COc1cc(/C=C2/C(=N)N3C(=NC2=O)SN=C3S(C)(=O)=O)ccc1OC(=O)c1ccco1 | 0%[9.26 µM] | 21% | 11µM* | 1% | 5% | .
O=C(O)c1ccc(NC(=S)NC(=O)c2ccc3ccccc3c2)cc1 | ? | 30% | ? | ? | ? | .
Cn1c(/C=C/c2cccc(Br)c2)nc2ccccc2c1=O | 1% | 17% | 15µM* | 28% | -5%[1.84 µM] | .
Cc1cc(C)c2nc(NC(=O)c3cc(C)on3)sc2c1 | 15% | 0% | ? | -5% | -1% | -9%
CCc1ccc(OCC(=O)NNC(=S)NC(=O)C2CCCCC2)c(Br)c1 | 14% | ? | 2% | -4% | 26% | .
